This note sets out measurements from the supplement of paper PMC6555819.

For one test, the system named is LXRb homodimer (NR concentration 270 nM). Kind of test: PBM binding z-score (relative to random genomic background probes); higher = stronger binding; sequences stand for … in GC…GCGATTGACAGCGTAGAATGAAGG
Summed up: (§1)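 Custom Agilent 4×180K protein-binding microarrays carried double-stranded probes. Their 34-nt variable regions held direct-repeat seeds, single-nucleotide variants, half-site ablations and random human genomic background sequences. Arrays were incubated 1 h with ligand-free nuclear receptor dimers in PBS pH 7.4, 2% milk, 0.02% Triton X-100, 1 mM DTT, 0.2 mg/mL BSA and 0.4 mg/ml salmon testes DNA. Antibodies against each partner (one per run) detected binding, and scanned fluorescence was regression-normalized. Binding z-scores use random background probes as reference.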
TCTTGTAGATCAAGCAGGTTAGGAAAGCCTGAGT registered a PBM binding z-score of -0.701.
ATCTCTAGGTAGAGTTCAGTGAAAGATCGATAGA showed a PBM binding z-score of 0.516.
On the same count and under the same terms, then GCTTGTAGAGCAAGGTTAAGAAAGACTAAGCTAA, with -1.28; and CAAACTAGGTCAAATGTCAAAGTCGAGCCAACCA, with 1.49; and TCATATAGGTATAGGTGAAAGTCGAACGATATGA, with -0.47.
The same measure, in the same setting: then CAAACTAGGTCAAGAGATCAAAGTCCGCTTCCCG, with 0.064.
Still for that read-out and setting: then CCTGCTAGGTCAATCGTCAGCTAAAGCAGCTCGC, with 0.108; and CGTCAAAGTTCAAGGTAACGTGACAGAAAGCAGC, with 0.738.
In turn, ATCGAAACGTCGAGGTGAGTATAGAGAAAGGGAA returned a PBM binding z-score of -0.471.
Same read-out and setting: then AGCGAAAGGTCGTGAGGTGAGTATACAGAAAGGC, with -0.2; and CGAACTAGGGCATTGACAGGACAGTGAATAGTAA, with -0.654.
Sequence CGGACTGGGGCAAGGTTACCATAACGCACAGCCA gave a PBM binding z-score of -0.449.
On the same count and under the same terms, the value for AGCATGAGGTTACCAAAGATCAGGGAAACGCTTG was -0.682; that for CTAGCAAGGTGAACAAGGTCGTTGATTACTATTC was -1.03.
On to CTACTAAGGTGAACAAGGTCGTTGATTACTATTC, for which the PBM binding z-score was -0.227.
CGTCCAAGGTCAAAGTTCAGTGAAGAGATGACGG yielded a PBM binding z-score of 2.19.
As to TCTTGTAGATCAATAGAGGGTAAGAAAGTGCGCT, the PBM binding z-score was found to be 0.175.
ATCGAAAGGTCGTGAGGTGCGTATACAGAAAGGC came in with a PBM binding z-score of -0.0634.
Take CCTATTAGTTGAGCATAAGGGCAACCGAAGCTCG: the PBM binding z-score amounted to 0.346.
TCTTGTAGATCAACAGGAGGTTAAAAAAGATCGA showed a PBM binding z-score of -0.17.
The same measure, in the same setting: the value for TGAATGAGGTTAAAGTTCAGGGAACGTGGCGTCG was 0.344; that for ATCTCTAGGTAAGACTCAATTCAGTGAAGAACGC was 0.847; that for AGTCAAAGTTCATCTAGGTAACGTATGATATGCT was 1.5.
GCTATTAGTAGAAAGGGCAACCGAATGATTCTCG showed a PBM binding z-score of -0.195.
In the case of ATCCAAAGGTCGAAGGTGAGTATACCCACCCGAA, the PBM binding z-score came to 0.577.
Same read-out and setting: then TGAATGAGGTTATATGATCAGGGAACGTTGCAAA, with 0.134; and CCTAGTTGGTCAGAAGGTCACACACCGGATATGA, with 1.07.
ATCTCTAGGTAAAAGTTCAGTGAATCCCGAGGAT: the PBM binding z-score is 0.841.
With TCGAGTAGGTTAGTTGGGGCATTCAGCCAACATA, the PBM binding z-score is -0.31.
For the sequence TCTGCTAGGTCAGTTGGTCAGCTATCGAGCTGCC, the PBM binding z-score turned out to be 0.35.
ACAGACAGGTGATGATGGTAACTCAGGCTATCAT registered a PBM binding z-score of -0.2.
The sequence TAGCATAGGTCATTGGGCCAGTATAGTACGCATC came in with a PBM binding z-score of 0.541.
On the same count and under the same terms, then CCTACTTGGCCAAGGTCATTGATCAGTCAAAGCA, with 1.21; and CCAGACAGGTGAGAAGGTCACTCAGCCTCGATTA, with -0.075; and ACTAGTAGTTGACTTAGGGCAACCGATACGACGC, with -0.259.
Take ATCTCTAGGTAAGACTCAGTTCAGTGACGAACGC: the PBM binding z-score stood at 0.883.
The same measure, in the same setting: the value for ATATATAGGTTATCGGGTCATTCAGTTTGCGCAT was 2.07; that for AGTCAATGTTCACTAGGTAACGTAAGATTCAGCT was -0.147.
On the same count and under the same terms, then ACTACTTGGTCAGCTGAGGTCACACACAATTCGG, with 1.27.
The same measure, in the same setting: then TCTCTGAGGACACGAAAGGTCAGAGCTCGACATC, with 0.245.

For a further test, the system named is PPARa:RXRa (NR concentration 270 nM, RXRa partner concentration 90 nM). Described as above. Put shortly: as §1
Turning to TCTTGTAGATCAAGCAGGTTAGGAAAGCCTGAGT, the PBM binding z-score was determined as 0.251.
On the same count and under the same terms, the value for ATCTCTAGGTAGAGTTCAGTGAAAGATCGATAGA was 1.78; that for GCTTGTAGAGCAAGGTTAAGAAAGACTAAGCTAA was 1.5.
The same measure, in the same setting: the value for CAAACTAGGTCAAATGTCAAAGTCGAGCCAACCA was 6.77.
Same read-out and setting: the value for TCATATAGGTATAGGTGAAAGTCGAACGATATGA was 1.42; that for CAAACTAGGTCAAGAGATCAAAGTCCGCTTCCCG was 5.17; that for CCTGCTAGGTCAATCGTCAGCTAAAGCAGCTCGC was 2.85.
As for CGTCAAAGTTCAAGGTAACGTGACAGAAAGCAGC, the PBM binding z-score was found to be 4.34.
Still for that read-out and setting: then ATCGAAACGTCGAGGTGAGTATAGAGAAAGGGAA, with -0.00336; and AGCGAAAGGTCGTGAGGTGAGTATACAGAAAGGC, with 5.26; and CGAACTAGGGCATTGACAGGACAGTGAATAGTAA, with 2.23.
As for CGGACTGGGGCAAGGTTACCATAACGCACAGCCA, the PBM binding z-score stood at 2.67.
AGCATGAGGTTACCAAAGATCAGGGAAACGCTTG yielded a PBM binding z-score of 2.77.
The same measure, in the same setting: then CTAGCAAGGTGAACAAGGTCGTTGATTACTATTC, with 2.39; and CTACTAAGGTGAACAAGGTCGTTGATTACTATTC, with 3.07; and CGTCCAAGGTCAAAGTTCAGTGAAGAGATGACGG, with 6.47.
TCTTGTAGATCAATAGAGGGTAAGAAAGTGCGCT returned a PBM binding z-score of 0.606.
Take ATCGAAAGGTCGTGAGGTGCGTATACAGAAAGGC: the PBM binding z-score stood at 5.18.
The same measure, in the same setting: the value for CCTATTAGTTGAGCATAAGGGCAACCGAAGCTCG was 0.124; that for TCTTGTAGATCAACAGGAGGTTAAAAAAGATCGA was 1.54; that for TGAATGAGGTTAAAGTTCAGGGAACGTGGCGTCG was 6.3.
For the sequence ATCTCTAGGTAAGACTCAATTCAGTGAAGAACGC, the PBM binding z-score is 0.0535.
On the same count and under the same terms, the value for AGTCAAAGTTCATCTAGGTAACGTATGATATGCT was 4.97.
The sequence GCTATTAGTAGAAAGGGCAACCGAATGATTCTCG showed a PBM binding z-score of 1.42.
Sequence ATCCAAAGGTCGAAGGTGAGTATACCCACCCGAA displayed a PBM binding z-score of 4.95.
TGAATGAGGTTATATGATCAGGGAACGTTGCAAA displayed a PBM binding z-score of 2.97.
Same read-out and setting: then CCTAGTTGGTCAGAAGGTCACACACCGGATATGA, with 4.17.
Same read-out and setting: the value for ATCTCTAGGTAAAAGTTCAGTGAATCCCGAGGAT was 4.11; that for TCGAGTAGGTTAGTTGGGGCATTCAGCCAACATA was 0.49.
TCTGCTAGGTCAGTTGGTCAGCTATCGAGCTGCC: the PBM binding z-score came out at 1.26.
Turning to ACAGACAGGTGATGATGGTAACTCAGGCTATCAT, the PBM binding z-score is -0.0535.
On the same count and under the same terms, the value for TAGCATAGGTCATTGGGCCAGTATAGTACGCATC was 5.41; that for CCTACTTGGCCAAGGTCATTGATCAGTCAAAGCA was 4.
CCAGACAGGTGAGAAGGTCACTCAGCCTCGATTA: the PBM binding z-score worked out at 3.65.
Still for that read-out and setting: then ACTAGTAGTTGACTTAGGGCAACCGATACGACGC, with -0.00302; and ATCTCTAGGTAAGACTCAGTTCAGTGACGAACGC, with 0.279.
On the same count and under the same terms, the value for ATATATAGGTTATCGGGTCATTCAGTTTGCGCAT was 5.17; that for AGTCAATGTTCACTAGGTAACGTAAGATTCAGCT was 0.363; that for ACTACTTGGTCAGCTGAGGTCACACACAATTCGG was 3.76.
Same read-out and setting: then TCTCTGAGGACACGAAAGGTCAGAGCTCGACATC, with 3.53.
